ChEMBL document CHEMBL3988442, “University of Dundee, Small-Polar-MMV Screening Library” (2021)
Hit rate of the full screen: of about 48,000 compounds, about 13,000 (27%) showed an effect of 50% or more. Some of the results follow.

tested on: Wolbachia pipientis; test: Anti-Wolbachia Cell-Based Screen; assay type: functional; set-up: scale not given: in the data most compounds retested in dose-response had high values; settings: 5 µM

Compound	Percent Effect
CS(=O)(=O)NC1CCN(CCOCc2ccccc2)CC1	0.008163%
CNC(=O)CN1CCOCC2(CCCN(Cc3ccoc3)C2)C1 (configuration not stated)	84.78%
O=C(NCc1cn2cccnc2n1)C1CC(=O)N(Cc2cccnc2)C1 (configuration not stated)	-8.48%
COc1ccccc1-c1cc(C(=O)N(C)C)nc2c1cnn2C	124.6%
CCOc1ccc(Cl)c(C(=O)NC(C(N)=O)c2ccccc2)n1 (configuration not stated)	-8.916%
Cc1ccc(CN(C)C(=O)Cn2nc(-c3ccc(F)cc3)oc2=O)cc1	-26.69%
CN(C)c1cc(CNC(=O)c2cn(-c3ccc(F)cc3)nn2)ccn1	-3.053%
CC(C)Sc1ccc(C(C)NC(=O)Cn2cccnc2=O)cc1 (configuration not stated)	-6.353%
COCCOC[C@]1(CNC(=O)c2ccc(OC)cc2)C[C@@H](O)[C@@H](O)C1	-0.4241%
O=C(C1CCOCC1)N1C[C@@H]2C[C@@H](c3nc(C4CC4)cs3)O[C@@H]2C1.O=C(O)C(F)(F)F	2.3%
OC1CCCN(Cc2ccc(F)c3cccnc23)C1 (configuration not stated)	11.38%
CSCC[C@@H](CO)n1ccnc1-c1nccn1C	-1.218%
COC1CCN(C(=O)c2cc(-c3ccc(Cl)cc3)on2)CC1	1.194%
CC(=O)CSc1nc2c(cnn2CCO)c(=O)[nH]1	136.9%
CNc1nc2c(c(C(=O)N3CCCC3)n1)CN(Cc1cc(C)no1)CC2	97.24%
COC(C)(C)CNC(=O)N(C)Cc1nc(-c2ccccc2)c[nH]1	-6.978%
CC(=O)c1cccc(OCCCC(=O)N(C)CCc2ccncc2)c1	5.185%
Cc1nc(CN(C)C2CCN(CCn3cc(C#N)cn3)C2)no1 (configuration not stated)	105.6%
Cc1ncncc1C(=O)N1CCCN(Cc2nccn2C(C)C)CC1	-12.73%
CN1CCCN(CCCNC2CCc3cc4c(cc32)OCCO4)CC1 (configuration not stated)	-2.164%
COc1ccc(NC(=O)Cn2nc(C)c(C)cc2=O)c(OC)c1	-17.24%
Cn1ccnc1CN1CCN2C[C@H](Oc3ccccc3)C[C@H]2C1.O=C(O)C(F)(F)F.O=C(O)C(F)(F)F	-6.794%
O=C(O)C(F)(F)F.O=C(c1ccc(F)cc1)N1C[C@@H]2CCN(c3cccnc3)C[C@@H]2C1	11.69%
COc1ccc(-n2c(CO)nc3ccccc32)cc1CO	-2.808%
C[C@@H]1CN(C(=O)c2ccncc2)CC[C@@]1(O)C1CCOCC1	-11.61%
Cc1oc(C(=O)O)cc1S(=O)(=O)Nc1cc(Br)ccc1F	94.97%

Compound	Percent Effect
O=C(C1CCCN1Cc1nc(-c2ccco2)no1)N1CCSCC1 (configuration not stated)	97.23%
Cc1cccnc1CN(C)CC1(O)CCCN(CC2CCCCC2)C1=O (configuration not stated)	93.19%
Cc1ncncc1C(=O)N1CCCC(Cc2nccs2)C1 (configuration not stated)	112.8%
O=C(CCOc1cccc(Cl)c1)N1CCN(c2cnccn2)CC1	103.8%
COc1ccc(N2CCC(N3CCOC(C(F)(F)F)C3)CC2)cc1 (configuration not stated)	26.01%
CCC[C@@H]1CN(C(=O)c2ccccc2-c2ccccc2)C[C@H]1N(C)C	-11.45%
CC(C)Oc1ccc(C(=O)NCc2ccnc(N3CCCC3)c2)cn1	1.854%
CCN(CC)CC1CN(Cc2c(C)noc2C)Cc2nccn2C1 (configuration not stated)	-2.257%
CC(C)c1ccnc(N[C@H]2COC[C@@H]2N2CCCC2)n1	5.714%
CCC(C)(CO)NC(=O)Nc1cc2c(cc1SC)OCCO2 (configuration not stated)	-5.152%
CCn1ccnc1CN1CCCC(CO)(Cc2cccc(Cl)c2)C1 (configuration not stated)	-3.247%
O=C(O)C(F)(F)F.O=C1COC2(CCN(Cc3cccs3)CC2)CN1c1cncnc1	100.5%
CCC1(CO)CCN(C(=O)c2cc(COc3ccccc3F)[nH]n2)CC1	118.9%
COCCCN(C)C(=O)Cn1cccc(OC)c1=O	-68.57%
CCCc1nc(C)cc(NC(C)Cc2cnccn2)n1 (configuration not stated)	10.99%
CN1CC(c2ccccc2)CC12CCN(C(=O)c1c(Cl)cnn1C)CC2 (configuration not stated)	11%
Cc1cc(-n2cncn2)ccc1C(=O)N(C)CC(F)(F)C(F)(F)F	-10.14%
CC(C)c1noc(CN2CCCN(Cc3cccs3)CC2)n1	67.59%
CCn1nc(C)cc1C(=O)N1CCOc2cc(C)ccc21	-0.2889%
CN1CCCC(CCC(=O)N2CCc3onc(C(=O)N(C)C)c3C2)C1 (configuration not stated)	14.32%
Fc1ccc(Cn2ncc3c2CN(c2noc(C4CC4)n2)C3)cc1	2.089%
Cc1ccccc1C(C)NC(=O)CN1CCN(Cc2ccc(Br)s2)CC1 (configuration not stated)	1.299%
Cc1ccnn1CCC(=O)N1C[C@H]2CC[C@@H]1CN(CC(=O)N(C)C)C2	-3.709%
CC(C)C(=O)NC1COC2(CCN(Cc3cccnc3)CC2)C1.O=C(O)C(F)(F)F.O=C(O)C(F)(F)F (configuration not stated)	-8.179%
COCCN1CCO[C@@H]2CN(C(=O)Cc3ccc(F)cc3)CC[C@@H]2C1.O=C(O)C(F)(F)F	12.24%
Cc1ncc(CN(C)C(=O)Nc2cccc(N3CCOC3=O)c2)s1	-2.518%

Compound	Percent Effect
CN(C)CCN1CCC2(CC1)CN(Cc1cccnc1)C(=O)CO2.O=C(O)C(F)(F)F.O=C(O)C(F)(F)F.O=C(O)C(F)(F)F	106.6%
CCc1ccc(O)c(C(=O)NC2CCN(S(=O)(=O)CC)CC2)c1	-4.06%
CC(c1nc(C2CC2)no1)N1CCN(CCN2CCCC2=O)CC1 (configuration not stated)	130.5%
COc1ccc(CN(C)C(=O)CCC(=O)c2cccs2)c(OC)c1OC	-8.068%
Cc1ccc(CN2C[C@@H]3COC[C@H](NS(C)(=O)=O)[C@@H]3C2)s1.O=C(O)C(F)(F)F	111.5%
COc1cc(C)ccc1C(=O)N1CCC2(CCC(=O)N(C(C)C)C2)CC1	-6.21%
O=C(CNC(=O)C1CCCC1)NCC(O)c1ccc2ccccc2c1 (configuration not stated)	-9.214%
OCc1ccc(CNc2ccccc2CN2CCC(O)CC2)o1	-5.459%
COc1ccc(S(=O)(=O)NCC(O)c2sccc2C)cc1C (configuration not stated)	4.303%
Cc1noc(C(C)C)c1C(=O)NCCCN1CCC(C)CC1	80.48%
COC(=O)c1cccc(CNC(=O)CCC(F)(F)F)c1	-15.88%
CN(C)C(=O)[C@]12CCCN(CC3CC3)C[C@H]1CN(c1ccccn1)C2.O=C(O)C(F)(F)F.O=C(O)C(F)(F)F	89.5%
O=C(O)C(F)(F)F.c1cc(CN2CCCn3cnc(COCC4CC4)c3C2)co1	3.975%
CNc1nc2c(c(C(=O)N3CCCC3)n1)CN(Cc1ccco1)CC2	133.6%
Cc1ccc(C(=O)N2CCC(Oc3ccc(F)cc3F)CC2)c(=O)[nH]1	-17.81%
Cc1ccccc1CN1CCC2(COCc3cnc(N(C)C)nc32)C1.O=C(O)C(F)(F)F (configuration not stated)	-3.264%
COC(=O)C(NC(=O)c1ccc(NC2CC2)nc1)c1ccccc1 (configuration not stated)	-0.3075%
Cn1ccnc1CN1CCC2(CC(=O)N(c3ccsc3)C2)C1.O=C(O)C(F)(F)F (configuration not stated)	6.522%
COc1ncnc2c1CCN(c1cccc(F)c1)CC2	16.21%
CCC(=O)Nc1ccc2c(c1)C1(CCOCC1)CN2CCOC.O=C(O)C(F)(F)F	101.5%
COCCNC(=O)[C@@H]1CC[C@@H]2[C@@H](CCN2c2ncc(F)cn2)O1.O=C(O)C(F)(F)F	-10.3%
CC(C)c1cc(NCC(O)c2ccncc2)n2nccc2n1 (configuration not stated)	-8.35%
COc1ccccc1CN1CCC(Cc2cnc(CN(C)C)cn2)CC1	110%
CN1N=C(C(=O)NCc2ccc3c(c2)CCCN3C)CCC1=O	13.95%
CCOCC1COCCC12CCN(C(=O)C1=CCCCC1)CC2 (configuration not stated)	5.493%
Cc1noc([C@H]2C[C@@H]3CCN(CC4CC4)C[C@H]3O2)n1.O=C(O)C(F)(F)F	1.445%

Compound	Percent Effect
O=C(CC1CC1)N1CCC2(CC1)CN(CCn1cccn1)C(=O)CO2	0.04038%
Cc1nn(C)c2c(N3CCN(C(=O)C4CCC4)CC3)ncnc12	3.567%
CCCC(=O)N1CCCN(C(=O)Nc2ccc(C)s2)CC1	4.138%
CCc1c(C(=O)N2CC[C@H](N3CCOCC3)[C@H](CCCO)C2)csc1C	-10.58%
CCOC(=O)CN(CC(F)(F)F)C(=O)c1nc(C)n2ccccc12	-24.45%
CNC(=O)CCCNCc1c(C)nn(CC(C)C)c1N(C)C	0.5097%
COc1ccccc1C1(NCc2c(C)nc3c(C)cccn23)CCCC1.Cl	58.58%
O=C(NCc1nncn1-c1ccccc1)C1CC(=O)N(CC2CC2)C1 (configuration not stated)	-5.786%
Cn1c(CN2CCN(c3cccnc3)CC2)cc2ccccc21	39.54%
O=C(NCC1CC2(CO1)CN(c1ncccn1)C2)C1CCC1 (configuration not stated)	124.3%
CC(NC(=O)NCC1(c2ccc(F)cc2)CCCC1)c1nncn1C (configuration not stated)	121.9%
CCn1c(CN2CCOC(Cn3cccn3)C2)nc2c(F)cccc21 (configuration not stated)	-12.64%
Cc1nn(C)c(C)c1C1COCCN1C(=O)CSC(C)(C)C (configuration not stated)	-11.83%
COCc1nnc(C(=O)N2CCC(N3CCCCC3)CC2)o1	90.19%
Cc1cc(CS(=O)(=O)CC(=O)N2c3ccccc3CC2C)no1 (configuration not stated)	4.378%
Cc1ccc(C(N)c2cccc(S(C)(=O)=O)c2)cc1 (configuration not stated)	1.85%
CSCC[C@@H](CO)Nc1ccc(-c2nc(-c3ccccc3C)no2)cn1	8.283%
Cc1ccc(-c2nnc(CCC(=O)NCc3cn(C)nc3C)o2)s1	-9.163%
COc1ccc(CN2CCO[C@H]3CN(C4CCC4)CC[C@H]3C2=O)cc1.O=C(O)C(F)(F)F	-4.57%
Cc1ccc(-c2cc(N)c(=O)n(CC(=O)NC3CCCCC3)n2)s1	-5.352%
CN1CCCC(N(C)C(=O)c2ccc(NC(=O)c3cc[nH]n3)cc2)C1 (configuration not stated)	-7.369%
O=C(CO)N1CCC(CCc2ccnc(Nc3cnccn3)c2)CC1	125.8%
Cc1cc(N2CCCC2c2nnc3n2CCCCC3)nc(N)n1 (configuration not stated)	170%
CN(CCn1cccn1)S(=O)(=O)N1CCCC1c1ccco1 (configuration not stated)	-2.44%
